Shown are actives, neighbours in structure and some others; about 2.8% of the full set was active somewhere.
RGS4 inh – inhibitors of human regulator of G protein signaling 4. AID 504845. Potency, µM (doses to about 114 µM), for the others: at the top dose activity change, negative = inhibition, most hits filed as inhibitors. P49798. 390,000 tested, 0.039% active. Transcreener GDP fluorescence polarization, RGS4-accelerated GTP hydrolysis; active = well fitted inhibition curve with a large enough effect; inconclusive = small, poorly fitted or top-dose-only effect; inactive = no such curve, though single readings can be large or run the other way; note: potency is the fitted concentration of half-maximal effect; % is set by controls: 0 for no effect and ±100 for the full control effect; nearly all actives have a fitted effect of over 75% in size
Target sequence (P49798 whole entry, looked up): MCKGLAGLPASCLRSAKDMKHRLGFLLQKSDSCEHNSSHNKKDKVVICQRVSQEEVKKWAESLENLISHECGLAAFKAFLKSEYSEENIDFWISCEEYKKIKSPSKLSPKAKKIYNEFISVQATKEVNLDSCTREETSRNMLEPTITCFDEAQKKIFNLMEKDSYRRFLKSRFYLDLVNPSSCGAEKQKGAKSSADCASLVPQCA
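MLSMR compounds (23 nl, pin-transferred) preincubated 10 min at room temperature with a 500nM (2x) first reagent, then RGS4 at 900nM (2x) plus Transcreener GDP mix added; fluorescence polarization (620/688 nm) read before and after 90 min at 30 °C.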
LDHA inh – blocks human lactate dehydrogenase A; purified LDHA, NADH/diaphorase-resazurin fluorescence; stronger effect = lower value; P00338; activity change, % (values are at about 110 or 230 µM); 480,000 tested, 0.15% active; in the data active = activity change below about -30%; inconclusive = mostly about -25% to -30%;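 note: plate controls were DMSO wells for no effect and wells without enzyme for full effect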
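Human LDH5 (2 nM) was incubated with 0.06 mM NADH and 0.2 mM pyruvate for 5 min at room temperature in Tris pH 7.4. Remaining NADH was coupled through diaphorase/resazurin, and resorufin fluorescence was read at 0 and 20 min.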
D3 antag – antagonists of human D3 dopamine receptor; D3R cells, DiscoveRx beta-arrestin luminescence, antagonist mode; stronger effect = lower value; 360,000 tested, 2.5% active; AID 652054; P35462; max response, negative = inhibition, %; in the data active = max response below about -50%; inconclusive = no clear call, values can overlap the other calls; note: % is set by controls: 0 for no effect and ±100 for the full control effect
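Cells expressing the human receptor were seeded at 1500 cells/well, incubated overnight at 37 degrees C in 5% CO2, then exposed to library compounds with dopamine controls for 90 minutes at 37 degrees C before luminescent detection.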
DRD3 agonist – D3 dopamine receptor (human) agonism. P35462. D3R DiscoveRx beta-arrestin cells, luminescence, 90 min. max activation, %. 410,000 tested, 0.58% active; in the data active = max activation above about 30%; note: 0% is about no effect
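Agonist-mode cell screen: cells plated at 1500/well and incubated overnight at 37 °C, then exposed to library compounds for 90 min at 37 °C. Detection reagent was added for 30–60 min at room temperature, and luminescence was read.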
PI4K2A inh – blocks human PI4K2A kinase activity; Q9BTU6; purified PI4K2A, ADP-Glo luminescence, 1 h; stronger effect = lower value; activity change, negative = inhibition, % at 76.9 µM; 420,000 tested, 0.13% active; in the data active = activity change below about -50%; inconclusive = mostly about -30% to -49%;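 note: -100% = wells without enzyme as full effect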
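In this quantitative HTS, ADP production by PI4K2A was quantified luminescently after 1 h at ambient temperature; 100 microM adenosine served as plate-quality control.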
Akt phos inh – Akt phosphorylation inhibition. AID 651550. 360,000 tested, 0.32% active. activity change, % for hits at 50 µM. Neuro2A IGF-stimulated pAkt S473 HTRF, 20 min; stronger effect = lower value; in the data active = activity change below about -80%; inconclusive = mostly about -51% to -80%; note: % is set by controls: 0 for no effect and ±100 for the full control effect
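Neuro2A cells (4,500/well, DMEM with 0.5% FBS) were treated with compound at a single 50 µM final concentration, stimulated with 6 nM IGF for 20 min at 37 °C, and lysed. Phospho-Akt Ser473 was read by HTRF as 665/615 ratio ×10^4.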
* = called active by the depositor; i = inactive; ? = inconclusive; / = not tested or not shown; [ ] = dose if it differs, or a comment.

SMILES	RGS4 inh	LDHA inh	D3 antag	DRD3 agonist	PI4K2A inh	Akt phos inh
COc1cccc(CNc2nc3cc(-c4ccc(OC)c(OC)c4)sc3c(=O)n2C)c1	/	-10	39	40*	-4	/
CC1(C)SC(=S)N(/N=C/c2ccc(O)cc2)C1N(O)C(=O)Nc1ccc([N+](=O)[O-])cc1 (configuration not stated)	-12%	-4	-23	-22	-9	i
CN(C)CC/C=C1\c2ccc(F)cc2Sc2cc(F)c(Cl)cc21	-39%	4	-101*	-18	-4	i
COc1ccc(CCNC(=O)Nc2cccc(CN3CCOC3=O)c2)cc1OC	/	-2	/	/	/	/
CS/C(=C\[N+](=O)[O-])Nc1ccc(Cl)cc1	-38%	0	-84*	-16	-14	i
CCN1CCN(CCOc2cccc(Cl)c2Cl)CC1	23%[56.9 µM]	-36*	?	67*	3	i
CN(c1ccc(C(=O)N2CCN(Cc3ccc4c(c3)OCO4)CC2)cc1)S(C)(=O)=O	13%	-11	-22	3	-1	i
COc1ccc(N2CCN(CCCNC(=O)c3cc4sccc4n3C)CC2)cc1	6%	-5	-57*	-64	-6	i
c1ccc(-c2nnc(SCc3nc4ccccc4o3)o2)cc1	/	-2	/	/	/	/
O=C1Nc2cc(C(=O)N3CCN(c4ccccc4)CC3)ccc2N2CCCC12 (configuration not stated)	/	6	/	/	/	/
Cc1ccccc1/C=C(/C#N)C(=O)c1sccc1C	/	9	/	/	/	/
Cc1ccc2nc(NCc3ccccc3Cl)c3nnnn3c2c1	-12%	-16	/	6	3	/
O=C(Nc1ccccc1)NC1CCN(Cc2nnnn2C2CCCCC2)CC1	25%	-3	-70*	-3	-4	i
COc1ccc(C2=C(O)C(=O)N(Cc3ccncc3)C2c2ccc(Br)cc2)cc1 (configuration not stated)	/	15	/	/	/	/
O=C(Nc1nccs1)c1cccc(N2C(=O)c3cccc4c([N+](=O)[O-])ccc(c34)C2=O)c1	-21%	-1	-9	0	-1	-109%*
Oc1ccc2ccccc2c1/C=C/c1ccc2c(Br)cc(Br)c(O)c2n1	-39%	3	-104*	-17	-5	i
COCCOc1ccc2c(C)cc(=O)oc2c1	/	4	/	/	/	/
O=C(Cc1cccs1)NCc1cccnc1	12%	0	23	-1	2	-93%*
COc1ccc(CC(=O)OCn2nnc3ccccc3c2=O)cc1OC	-11%	-12	18	15	-2	i
Cc1cccc2c(=O)c(-c3ccc4c(c3)OCO4)c(NC(=O)CC(C)C)oc12	/	3	/	/	/	/
Nc1nc(NCc2ccccc2)nc(NCc2ccccc2)c1[N+](=O)[O-]	8%	-6	7	32*	-1	i
O=C(NNC(=S)NC1CCCCC1)c1sc2ccccc2c1Cl	-32%	-7	-64*	-10	4	i
Cc1cccc(CN2CCN(C(=O)c3cccc4ccccc34)CC2)c1	-18%	-10	12	2	0	i
CC1CCCN(CCCNC(=O)c2ccc3c(c2)N(Cc2ccccc2F)C(=O)c2ccccc2S3(=O)=O)C1 (configuration not stated)	-17%	-1	-112*	-26	3	i
Nn1c(SCC(=O)NC2CCCCC2)nnc1C1CC1	34%	-1	-63*	-7	6	i
COc1ccc(C)cc1NC(=O)NC1CCN(Cc2ccccc2)CC1	-3%	0	-83*	-25	6	i
COc1ccc2[nH]c(=O)c(CN(Cc3ccco3)C(=O)c3ccccc3)cc2c1	-24%	3	-88*	-8	-17	i
CC1C(=O)CCN(C)C1C (configuration not stated)	/	0	/	/	/	/
O=C(Nc1ccc(N2CCOCC2)cc1)c1ccc2nc(-c3ccco3)c(-c3ccco3)nc2c1	-13%	10	-8	10	-4	i

Assay outcomes: PubChem BioAssay, National Center for Advancing Translational Sciences (NCATS)
